Reference: PubChem BioAssay AID2315 (National Center for Advancing Translational Sciences (NCATS), 2010)
The campaign covered roughly 290,000 compounds. About 27,000 (9.3%) were called active. For the sample, actives were picked, then their nearest neighbours and some compounds at random. Unmarked numbers belong to inactive results. No stated cut-off is given here; in the data, active means inhibition mostly above about 28% (no sharp cut-off); inactive means mostly below about 43%.

Assay: A qHTS for Small Molecule Inhibitors of Shiga Toxin; further: 0% is about no effect
Details: Vero cells, Shiga toxin protein synthesis inhibition reporter; at 38.7 µM, active compounds read high
Work on `COC(c1ccccc1)(c1ccccc1)C(Oc1nc(C)cc(C)n1)C(=O)O` (stereo not drawn) yielded an inhibition of -2.84%.
`O=C(Cc1csc(Nc2nc(=S)[nH]c3ccccc23)n1)NCCCN1CCN(c2cccc(Cl)c2)CC1` gave an inhibition of 15.7%.
`CN(CCc1ccccc1)c1ccc([N+](=O)[O-])cn1` showed an inhibition of -3.15%.
`CCc1c(C)nc2cc(C)[nH]n2c1=O` gave an inhibition of 0.52%.
Compound `COc1ccc(N2CCN(C(=O)CSc3nc4cc(OC)c(OC)cc4cc3C#N)CC2)cc1` has an inhibition of 18.6%.
With `Cn1c(SCC(=O)N2CCCC2)nnc1-c1cccs1` the inhibition was 19.8%.
With `O=C(Nc1ccc(Cl)cn1)c1cnn2cccnc12` the inhibition was 85.1% (active).
`CCn1nc(C(=O)OCC(=O)N2c3ccccc3CC2C)c2ccccc2c1=O` (stereo not drawn) gave an inhibition of -10.9%.
For `COCCCNC(=S)NC(=O)c1ccc([N+](=O)[O-])cc1`, the inhibition was 34% (active).
With `CC(C)(C)C1CCC(=NNC(=O)c2ccc(Br)o2)CC1` (stereo not drawn) the inhibition was 50.9% (active).
Work on `CC(C)c1ccc(OCC(O)CN2CCN(c3ccccn3)CC2)cc1` (stereo not drawn) yielded an inhibition of -24.5%.
For `COc1ccc(C(=O)NNC(=S)NC(=O)c2ccccc2)cc1`, the inhibition was 31.4%.
In the case of `COCCN1CCN(C(=O)c2cc(COc3ccc(F)cc3Cl)on2)CC1`, the inhibition is reported as -23.4%.
For `O=C(CCN1CCN(C/C=C/c2ccccc2)CC1)Nc1ccccc1Cl`, the inhibition was 2.18%.
`CCOc1ccc(CNC(=O)C2CCCN(c3nnc(C)c4c(C)n(-c5ccccc5)nc34)C2)cc1` (stereo not drawn) showed an inhibition of -7.91%.
`O=C(CCn1nnc2ccccc21)OCC(=O)c1ccc([N+](=O)[O-])cc1` gave an inhibition of -9.08%.
Work on `COc1cccc(C(=O)Nc2cccnc2)c1OC` yielded an inhibition of 2.65%.
Compound `O=C(/C=C/c1ccc(F)cc1)NCCNC(=O)/C=C/c1ccc(F)cc1` has an inhibition of -7.35%.
`CN1CCN(CCNC(=O)Nc2ccccc2[N+](=O)[O-])CC1` gave an inhibition of 24.3%.
In the case of `C/C(=N/Nc1nc(-c2ccccc2)c(CC(=O)O)s1)c1ccccc1`, the inhibition is reported as 68.4% (active).
In the case of `Cc1ccccc1NC(=O)NNC(=O)OC(C)(C)C`, the inhibition is reported as -3.29%.
For `CCC(=O)Nc1ccc(-c2ccc(N3CCCCC3)nn2)cc1`, the inhibition was 63.9% (active).
`CCCNC(=O)C(=O)Nc1cc2c3c(c1)CCC(=O)N3CCC2` gave an inhibition of 5.83%.
Compound `N#Cc1c(-c2ccc(F)cc2)nc(-c2ccccc2)[nH]c1=O` has an inhibition of -4.47%.
With `COc1ccc(C)cc1NC(=O)CNCc1cccs1` the inhibition was -6.47%.
In the case of `CC(C)c1cc(C(=O)N/N=C/C(Br)=C/c2ccccc2)n[nH]1`, the inhibition is reported as 47.5% (active).
For `CN1CCN(S(=O)(=O)c2ccc(NC(=O)c3ccco3)cc2)CC1`, the inhibition was 47.4%.
Work on `O=C(Nc1ccc(CSc2ccccc2)cc1)c1ccc(CN2CCOCC2)cc1` yielded an inhibition of 7.03%.
Compound `Nc1nc(SCC(=O)NCCN2CCOCC2)nc2sc3c(c12)CCC3` has an inhibition of 7.28%.
For `CC(=O)c1cccc(NC(=O)c2cc(C)nn2-c2ccccc2)c1`, the inhibition was 30.5%.
In the case of `CCCC(=O)Nc1cccc(-c2cn3ccsc3n2)c1`, the inhibition is reported as 22.4%.
`COC(=O)c1ccccc1N=Nc1c(C)[nH][nH]c1=O` showed an inhibition of 1.81%.
Compound `COc1ccc(N/N=C2/CCCCC2=O)cc1` has an inhibition of 34.6%.
With `COc1ccccc1N(CC(=O)N/N=C(\C)c1ccccc1O)S(=O)(=O)c1ccc(C)cc1` the inhibition was -3.24%.
In the case of `C/C(=N\NC(=O)c1ccoc1C)c1ccccc1O`, the inhibition is reported as 104% (active).
In the case of `O=C(Nc1ccc([N+](=O)[O-])cc1)OCCc1ccccn1`, the inhibition is reported as 44%.
`COC(=O)CNC(=O)c1ccccc1F` gave an inhibition of -15.6%.
For `CC(=O)NCCc1ccc(S(=O)(=O)Nc2ccc(C)c(S(=O)(=O)N3CCOCC3)c2)cc1`, the inhibition was -1.5%.
With `O=C(NCc1ccccc1)C(=O)NCC1OCCN1S(=O)(=O)c1ccc(Br)cc1` (stereo not drawn) the inhibition was 3.85%.
In the case of `COc1cccc(CNc2ncc(-c3ccccc3)n2C)c1`, the inhibition is reported as 20.5% (active).
For `Cc1cccc(C)c1OC(=O)CSc1nnc(-c2ccccc2)o1`, the inhibition was -1.97%.
Work on `O=S(=O)(Nc1cccc(Oc2ccc(Cl)cc2)n1)c1ccc(F)cc1` yielded an inhibition of 1.95%.
For `O=C(O)C1CCCN1S(=O)(=O)c1ccc(Br)cc1` (stereo not drawn), the inhibition was -1.18%.
`COc1ccc(C)cc1NC(=O)CSc1nc(SC)ns1` gave an inhibition of -10.7%.
With `O=c1cc(-c2ccc(O)cc2)oc2c(-c3cc(-c4cc(=O)c5c(O)cc(O)cc5o4)ccc3O)c(O)ccc12` the inhibition was -1.7%.
In the case of `CCc1ccc(-c2cc3c(=O)n(CC(=O)NCCCN4CCN(Cc5ccccc5)CC4)nc(C)n3n2)cc1`, the inhibition is reported as -5.95%.
Compound `O=C(CN1CCN(c2ccc(Cl)cc2)CC1)c1ccccc1` has an inhibition of 12.6%.
Compound `COc1cccc(C(=O)c2cc3ccc(O)cc3oc2=O)c1` has an inhibition of 21.7%.
Work on `CCn1c(Cc2ccc(OC)cc2)nnc1SCC(=O)Nc1ccc(N2CCOCC2)cc1` yielded an inhibition of 1.72%.
For `CC(C)(C)C1C/C(=C/c2ccco2)C(=O)/C(=C/c2ccco2)C1` (stereo not drawn), the inhibition was 46.5% (active).
With `CC(C(=O)Nc1ccc(O)c(C(=O)O)c1)N1C(=O)/C(=C/c2cccs2)SC1=S` (stereo not drawn) the inhibition was 5.02%.
Work on `O=C(/C=C/c1ccc(Cl)cc1)NCCCn1ccnc1` yielded an inhibition of 63.2%.
In the case of `NC(=O)N/N=C\c1cccs1`, the inhibition is reported as 17.5%.
With `CC1=CC2=NC(=O)/C(=C/c3coc4ccccc4c3=O)C(=N)N2O1` the inhibition was 11.7%.
In the case of `Cc1nn(Cc2ccc(Cl)cc2)c(Cl)c1/C=N/NC(=O)c1cccnc1`, the inhibition is reported as -8.32%.
Compound `O=C(CN1CCCC1)Nc1sc2c(c1C(=O)Nc1ccccc1)CCCC2` has an inhibition of -10.4%.
With `COCCCC1CCN(C(=O)C2CCC(=O)N(C3CCCCCC3)C2)CC1` (stereo not drawn) the inhibition was -6.64%.
Work on `CC(CC(=O)N1CCN(c2ccccc2)CC1)S(=O)(=O)c1ccc2c(c1)NC(=O)CS2` (stereo not drawn) yielded an inhibition of 1.51%.
For `C/C(CC(=O)Nc1ccc(N(C)C)cc1)=N\NC(=O)c1ccccc1F`, the inhibition was 121% (active).
Work on `Cc1ccnc(NS(=O)(=O)c2ccc(NC(=O)c3oc4ccc(F)cc4c3C)cc2)n1` yielded an inhibition of -7.64%.
With `O=C(COC(=O)/C(=C/c1cccs1)c1cccs1)NCc1ccccc1Cl` the inhibition was 13.7%.
`NS(=O)(=O)c1ccc(CNC(=O)c2cccc(Oc3ccccc3)c2)cc1` gave an inhibition of 6.72%.
For `Cc1cccc(CSc2nnc(Cn3c(=O)sc4ccccc43)n2C)c1`, the inhibition was -3.45%.
Work on `Cc1ccn2c(=O)c(C(=O)NCCC3=CCCCC3)c(O)nc2c1` yielded an inhibition of 0.166%.
`O=CN1CCN(C2CC(=O)N(c3ccc4c(c3)OCO4)C2=O)CC1` (stereo not drawn) showed an inhibition of 19.5%.
`CC(=O)c1ccc(N2CCN(C(=O)C3CCN(S(=O)(=O)c4ccc5c(c4)CC(C)N5C(=O)C4CC4)CC3)CC2)cc1` (stereo not drawn) gave an inhibition of 22.9%.
In the case of `O=C(Nc1cccc2ccccc12)c1onc2c1CCCC2`, the inhibition is reported as 80.7% (active).
Compound `COc1ccc(C(C)=O)cc1COc1ccc(Cl)c(C)c1` has an inhibition of 7.61%.
For `O=C(OC1CCOC1=O)c1ccc(-c2nc3ccccc3s2)s1` (stereo not drawn), the inhibition was 38.6% (active).
Compound `Cc1nc2cc(C(F)(F)F)ccc2n1CCNc1nc(-c2cc(Cl)c(N)c(Cl)c2)cs1` has an inhibition of -1.88%.
For `COCCOC(=O)c1[nH]c2c(c1C)C(=O)CC(c1ccc(OC)cc1)C2` (stereo not drawn), the inhibition was 13.2%.
In the case of `CC(C)Nc1ccc(-n2nc3ccccc3[n+]2[O-])cc1`, the inhibition is reported as 38.2% (active).
With `O=C(CSCc1c(F)cccc1Cl)NCC1CCCO1` (stereo not drawn) the inhibition was -5.03%.
Work on `COc1ccc(NC(=O)CNC(=O)Cc2ccccc2)cc1OC` yielded an inhibition of 3.87%.
`O=C1CCCC(O)=C1N=Nc1ccc(S(=O)(=O)N2CCOCC2)cc1` showed an inhibition of 22.3%.
For `CCOC(=O)CSc1nnc(-c2ccncc2)o1`, the inhibition was -2.72%.
`S=C(Nc1cccnc1)Nc1ccccn1` gave an inhibition of -1.64%.
For `CN(C)c1nc(Nc2ccc(Cl)c(Cl)c2)nc(N(C)C)n1`, the inhibition was -11.2%.
For `Cc1cc(C(=O)NCCCc2ccccc2)no1`, the inhibition was 35.8% (active).
With `CS(=O)(=O)Nc1ccc(C2=NN(S(C)(=O)=O)C(c3cccs3)C2)cc1` (stereo not drawn) the inhibition was 63.1% (active).
For `Clc1nc(NC2CCCC2)nc(N2CCOCC2)n1`, the inhibition was 5.65%.
With `O=C(NCCCNc1ccc([N+](=O)[O-])cc1Cl)c1ccccc1F` the inhibition was -2.91%.
With `CC1CCN(C(=O)/C(=C\c2ccccc2)NC(=O)c2ccccc2)CC1` the inhibition was 5.08%.
For `O=[N+]([O-])c1ccc2nc(-c3ccccn3)[nH]c2c1`, the inhibition was 102% (active).
With `CC(C)(C)SCCSC1=CC(=O)CC(c2ccccc2)C1` (stereo not drawn) the inhibition was 75.7% (active).
`COc1ccc(C(=O)OCC(=O)Nc2cccc(C(C)=O)c2)cc1OC` showed an inhibition of 8.39%.
In the case of `COc1ccc(OCc2cc(C(=O)NCC3(C)COC3)no2)c(Cl)c1`, the inhibition is reported as 75.4% (active).
For `COCC1CCN(C(=O)C2CCC(=O)N(Cc3cccc(C(F)(F)F)c3)C2)CC1` (stereo not drawn), the inhibition was 38.4% (active).
`CC1CC(C)CN(CCCNC(=O)c2csc3c2CCCCC3)C1` (stereo not drawn) showed an inhibition of -1.88%.
For `CC(=O)Nc1ccc(-c2cn3cccnc3n2)cc1`, the inhibition was 52.4% (active).
`O=C(Nc1ccc2c(c1)OCCO2)c1cnccn1` showed an inhibition of 42.2%.
With `CCS(=O)(=O)N1Cc2ccccc2CC1C(=O)Nc1nc2ccc(F)cc2s1` (stereo not drawn) the inhibition was 99.4% (active).
In the case of `CS(=O)(=O)c1ccc2nc(NC(=O)C3CCCCC3)sc2c1`, the inhibition is reported as 22.9%.
`O=C(Cc1ccsc1)N1CCN(S(=O)(=O)c2cc(C(F)(F)F)cc(C(F)(F)F)c2)CC1` showed an inhibition of -17.3%.
For `Cc1cc(C)cc(NC(=O)N(C)Cc2ccccc2)c1`, the inhibition was 13.5%.
In the case of `Cc1ccc(OCC(=O)c2cc(C)n(Cc3ccco3)c2C)c([N+](=O)[O-])n1`, the inhibition is reported as 50.3% (active).
`CCOC(=O)[C@H]1[C@H]2COc3cc(OC)ccc3[C@@H]2N2C(=O)N(c3ccc(Br)cc3)C(=O)[C@@]12C` gave an inhibition of -9.26%.
`CCCN1C2=C(C(=O)CCC2)C(c2ccc(O)c(Br)c2)C2=C1CCCC2=O` gave an inhibition of 6.12%.
